Test results taken from ChEMBL document CHEMBL1961873, “Compounds: GSK PKIS; Assays: Nanosyn kinase panel” (2012).

Assays:
[1] = target: Sphingosine kinase 1 (Homo sapiens) (UniProt Q9NYA1); details: at 1 µM;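 further: mean SPHK1 inhibition value reported from the GSK PKIS kinase panel screen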
[2] = target: T1, Sphingosine kinase 2 (Homo sapiens) (UniProt Q9NRA0); details: at 0.1 µM
T1 sequence (whole entry): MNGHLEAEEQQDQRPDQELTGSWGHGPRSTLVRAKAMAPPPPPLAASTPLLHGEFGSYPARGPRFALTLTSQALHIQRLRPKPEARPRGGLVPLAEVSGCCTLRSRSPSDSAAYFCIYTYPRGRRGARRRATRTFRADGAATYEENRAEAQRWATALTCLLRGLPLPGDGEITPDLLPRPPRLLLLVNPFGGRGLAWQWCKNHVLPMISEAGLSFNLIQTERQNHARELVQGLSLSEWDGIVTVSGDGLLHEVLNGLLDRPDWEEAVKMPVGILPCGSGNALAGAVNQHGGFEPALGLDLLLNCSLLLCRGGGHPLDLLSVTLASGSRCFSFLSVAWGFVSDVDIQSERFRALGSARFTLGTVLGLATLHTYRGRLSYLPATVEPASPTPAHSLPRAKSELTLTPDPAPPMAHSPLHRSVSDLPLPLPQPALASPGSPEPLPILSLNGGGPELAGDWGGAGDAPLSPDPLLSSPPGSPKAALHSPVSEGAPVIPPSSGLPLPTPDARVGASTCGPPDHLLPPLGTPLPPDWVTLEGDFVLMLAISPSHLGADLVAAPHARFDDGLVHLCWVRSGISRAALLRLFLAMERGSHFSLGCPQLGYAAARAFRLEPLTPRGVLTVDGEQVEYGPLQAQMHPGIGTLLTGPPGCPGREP

[3] = target: T1, Sphingosine kinase 2 (Homo sapiens); details: at 1 µM
[4] = target: Casein kinase II subunit alpha (Homo sapiens) (UniProt P68400); details: at 0.1 µM
Casein kinase II subunit alpha (Homo sapiens), sequence (P68400 whole entry, looked up): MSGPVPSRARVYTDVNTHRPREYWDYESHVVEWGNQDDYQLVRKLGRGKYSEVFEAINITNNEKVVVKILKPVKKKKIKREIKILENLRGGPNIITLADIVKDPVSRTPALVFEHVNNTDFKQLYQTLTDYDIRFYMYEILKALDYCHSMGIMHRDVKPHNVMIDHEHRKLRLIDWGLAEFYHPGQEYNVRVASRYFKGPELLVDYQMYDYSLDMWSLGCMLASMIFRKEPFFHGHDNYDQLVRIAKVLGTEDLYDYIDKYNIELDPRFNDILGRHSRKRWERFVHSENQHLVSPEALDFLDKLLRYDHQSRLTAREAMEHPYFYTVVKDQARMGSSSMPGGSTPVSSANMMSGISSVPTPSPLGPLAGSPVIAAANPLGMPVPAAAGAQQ

[5] = target: Casein kinase II subunit alpha (Homo sapiens) (UniProt P68400); details: at 1 µM
[6] = target: T2, Inhibitor of nuclear factor kappa-B kinase subunit alpha (Homo sapiens) (UniProt O15111); details: at 0.1 µM
T2 sequence (whole entry): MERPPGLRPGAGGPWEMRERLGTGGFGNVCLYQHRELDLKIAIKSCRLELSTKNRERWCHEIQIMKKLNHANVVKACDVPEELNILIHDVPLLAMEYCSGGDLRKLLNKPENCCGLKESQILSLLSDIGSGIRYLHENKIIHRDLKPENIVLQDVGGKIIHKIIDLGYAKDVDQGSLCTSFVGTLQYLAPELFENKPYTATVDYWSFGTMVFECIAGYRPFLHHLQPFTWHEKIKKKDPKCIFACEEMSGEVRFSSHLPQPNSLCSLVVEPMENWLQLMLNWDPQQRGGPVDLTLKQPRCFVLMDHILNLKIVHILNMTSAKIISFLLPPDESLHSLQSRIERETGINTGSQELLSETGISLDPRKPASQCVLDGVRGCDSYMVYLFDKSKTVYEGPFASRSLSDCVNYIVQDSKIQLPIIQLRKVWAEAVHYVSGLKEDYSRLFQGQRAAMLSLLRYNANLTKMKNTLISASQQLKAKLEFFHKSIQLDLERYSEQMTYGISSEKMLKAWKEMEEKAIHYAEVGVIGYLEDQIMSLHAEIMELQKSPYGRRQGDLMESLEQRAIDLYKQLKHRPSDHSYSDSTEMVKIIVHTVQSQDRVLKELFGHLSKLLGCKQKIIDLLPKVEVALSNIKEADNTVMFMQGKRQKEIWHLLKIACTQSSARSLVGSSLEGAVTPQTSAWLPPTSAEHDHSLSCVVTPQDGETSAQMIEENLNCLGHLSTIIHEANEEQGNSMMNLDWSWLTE

[7] = target: T2, Inhibitor of nuclear factor kappa-B kinase subunit alpha (Homo sapiens); details: at 1 µM
[8] = target: T3, Inhibitor of nuclear factor kappa-B kinase subunit beta (Homo sapiens) (UniProt O14920); details: at 0.1 µM
T3 sequence (whole entry): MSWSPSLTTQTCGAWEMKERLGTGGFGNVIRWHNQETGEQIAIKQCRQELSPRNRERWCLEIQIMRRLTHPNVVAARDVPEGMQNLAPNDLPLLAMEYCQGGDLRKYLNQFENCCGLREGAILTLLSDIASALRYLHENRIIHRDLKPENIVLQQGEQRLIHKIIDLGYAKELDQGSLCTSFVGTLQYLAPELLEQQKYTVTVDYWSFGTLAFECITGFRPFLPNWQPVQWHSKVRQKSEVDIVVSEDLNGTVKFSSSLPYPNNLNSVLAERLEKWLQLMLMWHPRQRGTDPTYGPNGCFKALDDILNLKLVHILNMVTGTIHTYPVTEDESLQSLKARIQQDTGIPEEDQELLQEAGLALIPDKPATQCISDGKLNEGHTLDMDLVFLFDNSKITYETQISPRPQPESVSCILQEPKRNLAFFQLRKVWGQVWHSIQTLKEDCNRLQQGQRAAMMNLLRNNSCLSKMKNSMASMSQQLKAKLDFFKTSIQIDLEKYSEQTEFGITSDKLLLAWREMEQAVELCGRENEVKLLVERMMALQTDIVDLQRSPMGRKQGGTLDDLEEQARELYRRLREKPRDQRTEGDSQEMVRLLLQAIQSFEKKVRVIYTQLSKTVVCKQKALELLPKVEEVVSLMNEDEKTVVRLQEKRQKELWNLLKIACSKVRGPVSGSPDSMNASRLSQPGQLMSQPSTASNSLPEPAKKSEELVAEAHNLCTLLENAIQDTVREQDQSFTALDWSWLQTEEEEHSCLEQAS

[9] = target: T3, Inhibitor of nuclear factor kappa-B kinase subunit beta (Homo sapiens); details: at 1 µM
[10] = target: T4, Inhibitor of nuclear factor kappa-B kinase subunit epsilon (Homo sapiens) (UniProt Q14164); details: at 0.1 µM;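 further: mean inhibition of IKKε reported, from the GSK PKIS dataset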
T4 sequence (whole entry): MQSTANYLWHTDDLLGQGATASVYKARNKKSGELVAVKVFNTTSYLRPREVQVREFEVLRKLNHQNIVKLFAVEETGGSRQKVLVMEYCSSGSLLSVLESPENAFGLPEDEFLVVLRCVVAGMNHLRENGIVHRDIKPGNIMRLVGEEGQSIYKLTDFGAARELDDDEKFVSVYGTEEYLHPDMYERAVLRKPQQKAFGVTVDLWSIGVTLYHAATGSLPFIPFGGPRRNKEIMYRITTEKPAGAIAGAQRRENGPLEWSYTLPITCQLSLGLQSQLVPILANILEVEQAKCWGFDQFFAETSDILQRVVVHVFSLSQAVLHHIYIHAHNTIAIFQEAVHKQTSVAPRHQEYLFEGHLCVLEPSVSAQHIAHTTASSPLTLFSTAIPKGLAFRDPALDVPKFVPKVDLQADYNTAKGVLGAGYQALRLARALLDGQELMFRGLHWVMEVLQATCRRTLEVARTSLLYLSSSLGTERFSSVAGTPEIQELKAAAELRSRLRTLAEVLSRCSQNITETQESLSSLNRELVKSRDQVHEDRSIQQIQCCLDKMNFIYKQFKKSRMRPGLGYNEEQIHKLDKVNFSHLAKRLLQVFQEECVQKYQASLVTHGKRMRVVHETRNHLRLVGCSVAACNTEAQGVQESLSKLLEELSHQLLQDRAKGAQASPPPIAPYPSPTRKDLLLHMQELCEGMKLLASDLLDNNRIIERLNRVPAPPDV

Sphingosine kinase 1 (Homo sapiens), sequence (Q9NYA1 whole entry): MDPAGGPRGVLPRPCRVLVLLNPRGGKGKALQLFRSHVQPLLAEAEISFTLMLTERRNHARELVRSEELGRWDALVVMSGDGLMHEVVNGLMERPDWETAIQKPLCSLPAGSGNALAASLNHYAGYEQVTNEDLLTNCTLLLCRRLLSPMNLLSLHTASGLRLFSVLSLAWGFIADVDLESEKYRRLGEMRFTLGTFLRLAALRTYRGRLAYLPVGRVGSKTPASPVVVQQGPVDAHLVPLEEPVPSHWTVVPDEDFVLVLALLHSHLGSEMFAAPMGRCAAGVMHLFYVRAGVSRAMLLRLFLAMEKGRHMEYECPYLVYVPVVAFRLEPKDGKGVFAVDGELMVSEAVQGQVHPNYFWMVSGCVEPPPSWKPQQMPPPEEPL

## NS(=O)(=O)c1ccc(N/N=C2\C(=O)Nc3ccc4ncccc4c32)cc1
[1]
  inhibition: -1.18%
[2]
  inhibition: 0.16%
[3]
  inhibition: 7.47%
[4]
  inhibition: 5.01%
[5]
  inhibition: 32.2%
[6]
  inhibition: 9.67%
[7]
  inhibition: 20%
[8]
  inhibition: 4.79%
[9]
  inhibition: 26%
[10]
  inhibition: 8.67%

## CCn1c(-c2nonc2N)nc2c(C#CC(C)(C)O)ncc(OC3CCNCC3)c21
[1]
  inhibition: 4.1%
[2]
  inhibition: -2.62%
[3]
  inhibition: 0.82%
[4]
  inhibition: 5.58%
[5]
  inhibition: 2.13%
[6]
  inhibition: 3.92%
[7]
  inhibition: 0.96%
[8]
  inhibition: 4.3%
[9]
  inhibition: 5.45%
[10]
  inhibition: 79.5%

## COc1cc2ncn(-c3cc(OCc4ccccc4C(F)(F)F)c(C(=O)N(C)C)s3)c2cc1OC
[1]
  inhibition: -3.72%
[2]
  inhibition: 0.13%
[3]
  inhibition: -2.18%
[4]
  inhibition: -0.24%
[5]
  inhibition: 2.74%
[6]
  inhibition: 5.36%
[7]
  inhibition: 2.95%
[8]
  inhibition: -0.51%
[9]
  inhibition: 0.42%
[10]
  inhibition: 0.86%

## NC(=O)c1sc(-n2cnc3ccc(C(F)(F)F)cc32)cc1OCc1ccccc1Br
[1]
  inhibition: -0.89%
[2]
  inhibition: -0.23%
[3]
  inhibition: -0.48%
[4]
  inhibition: 3.45%
[5]
  inhibition: 5.66%
[6]
  inhibition: 12.5%
[7]
  inhibition: 11.2%
[8]
  inhibition: 6.41%
[9]
  inhibition: 6.44%
[10]
  inhibition: 5.17%

## CCN1CCC(CC(=O)Nc2n[nH]c3nnc(-c4cccc(F)c4F)cc23)CC1
[1]
  inhibition: 1.84%
[2]
  inhibition: -1.05%
[3]
  inhibition: 0%
[4]
  inhibition: 5.23%
[5]
  inhibition: 2.82%
[6]
  inhibition: 4.71%
[7]
  inhibition: 0.12%
[8]
  inhibition: 5.28%
[9]
  inhibition: 3.6%
[10]
  inhibition: 4.71%

## CCn1c(-c2nonc2N)nc2c(C#CC(C)(C)O)nc(OC[C@H](N)c3ccccc3)cc21
[1]
  inhibition: 0.93%
[2]
  inhibition: -0.49%
[3]
  inhibition: 0%
[4]
  inhibition: 1.82%
[5]
  inhibition: 4.54%
[6]
  inhibition: 3.2%
[7]
  inhibition: 2.58%
[8]
  inhibition: 1.71%
[9]
  inhibition: 4.92%
[10]
  inhibition: 8.21%

## Fc1ccc(-c2nn3ccccc3c2-c2ccncc2)cc1
[1]
  inhibition: -4.19%
[2]
  inhibition: 0.23%
[3]
  inhibition: -0.19%
[4]
  inhibition: -0.45%
[5]
  inhibition: 0.13%
[6]
  inhibition: 2.86%
[7]
  inhibition: -1.37%
[8]
  inhibition: 0.51%
[9]
  inhibition: 0.63%
[10]
  inhibition: 2.31%

## CNC(=O)c1cncc(/C=C/c2ccccc2Cl)c1
[1]
  inhibition: -2.41%
[2]
  inhibition: 0.11%
[3]
  inhibition: -0.01%
[4]
  inhibition: 0.75%
[5]
  inhibition: 8.72%
[6]
  inhibition: 2.99%
[7]
  inhibition: -3.09%
[8]
  inhibition: -0.46%
[9]
  inhibition: 1.87%
[10]
  inhibition: 2.76%

## CCN(CC)S(=O)(=O)c1ccc(OC)c(Nc2ncc(-c3ccccc3)o2)c1
[1]
  inhibition: -3.4%
[2]
  inhibition: -1.48%
[3]
  inhibition: 0.49%
[4]
  inhibition: 2.99%
[5]
  inhibition: 15.1%
[6]
  inhibition: 3.54%
[7]
  inhibition: -6.23%
[8]
  inhibition: 0.24%
[9]
  inhibition: -0.16%
[10]
  inhibition: 2.98%

## COc1ccc(CNC(=O)c2ccc(-c3cc(-c4nnc(C)o4)ccc3C)cc2)cc1
[1]
  inhibition: -0.2%
[2]
  inhibition: 1.04%
[3]
  inhibition: 0.14%
[4]
  inhibition: 6.07%
[5]
  inhibition: 16.4%
[6]
  inhibition: 2%
[7]
  inhibition: 7.25%
[8]
  inhibition: 1.12%
[9]
  inhibition: 4.56%
[10]
  inhibition: 5.88%

## CCCN(CCS(C)(=O)=O)Cc1ccc(-c2ccc3ncnc(Nc4ccc(OCc5cccc(F)c5)c(Cl)c4)c3c2)o1
[1]
  inhibition: 0.07%
[2]
  inhibition: 0.75%
[3]
  inhibition: 0.76%
[4]
  inhibition: 4.77%
[5]
  inhibition: 9.35%
[6]
  inhibition: 3.79%
[7]
  inhibition: 2.86%
[8]
  inhibition: 0.53%
[9]
  inhibition: 0.26%
[10]
  inhibition: 2.17%

## CS(=O)(=O)CCNCc1ccc(-c2ccc3ncnc(Nc4ccc(OCc5ccccc5)c(C(F)(F)F)c4)c3c2)o1
[1]
  inhibition: 3.88%
[2]
  inhibition: -1.22%
[3]
  inhibition: 0.8%
[4]
  inhibition: 10.8%
[5]
  inhibition: 4.64%
[6]
  inhibition: 5.21%
[7]
  inhibition: 0.84%
[8]
  inhibition: 9.46%
[9]
  inhibition: 10.4%
[10]
  inhibition: 6.52%

## COc1cc(N2CCN(C(C)C)CC2)ccc1Nc1nc(Nc2ccc(F)cc2C(N)=O)c2cc[nH]c2n1
[1]
  inhibition: 0.04%
[2]
  inhibition: -0.73%
[3]
  inhibition: -1.03%
[4]
  inhibition: 15.7%
[5]
  inhibition: 54.7%
[6]
  inhibition: 0.45%
[7]
  inhibition: -0.19%
[8]
  inhibition: 2.59%
[9]
  inhibition: 3.32%
[10]
  inhibition: 0.77%

## Fc1cccc(COc2ccc(Nc3ncnc4sc(-c5ccco5)cc34)cc2Cl)c1
[1]
  inhibition: -6.23%
[2]
  inhibition: -2.56%
[3]
  inhibition: -0.56%
[4]
  inhibition: 8.17%
[5]
  inhibition: 3.13%
[6]
  inhibition: 8.13%
[7]
  inhibition: 10.1%
[8]
  inhibition: 5.86%
[9]
  inhibition: 6.49%
[10]
  inhibition: 6.22%

## Nc1nc(-c2cccc(Cl)c2)c(-c2ccc3ncccc3n2)s1
[1]
  inhibition: -3.27%
[2]
  inhibition: 0.78%
[3]
  inhibition: 0.1%
[4]
  inhibition: 4.99%
[5]
  inhibition: 15.3%
[6]
  inhibition: 10.6%
[7]
  inhibition: 13.9%
[8]
  inhibition: 8.18%
[9]
  inhibition: 7.33%
[10]
  inhibition: 9.04%

## COc1ccc(-c2oc3ncnc(N)c3c2-c2ccc(NC(=O)Nc3cc(C(F)(F)F)ccc3F)cc2)cc1
[1]
  inhibition: -0.9%
[2]
  inhibition: 0.08%
[3]
  inhibition: 0.05%
[4]
  inhibition: 6.63%
[5]
  inhibition: 16.7%
[6]
  inhibition: 1.18%
[7]
  inhibition: 2.5%
[8]
  inhibition: 7.03%
[9]
  inhibition: 5.27%
[10]
  inhibition: 8.13%

## Fc1ccc(-c2cc(-c3c[nH]nc3-c3ccccn3)ccn2)cc1
[1]
  inhibition: -2.44%
[2]
  inhibition: -0.74%
[3]
  inhibition: -0.12%
[4]
  inhibition: 3.83%
[5]
  inhibition: 11.9%
[6]
  inhibition: 5.34%
[7]
  inhibition: 3.99%
[8]
  inhibition: 5.76%
[9]
  inhibition: 9.85%
[10]
  inhibition: 8.65%
